Laboratory results from PubChem BioAssay (NCATS).
Results filed as inconclusive are left out. A number with no mark means an inactive call. Calls follow the shape of the dose curve; as a rule, active = well fitted inhibition curve with a large enough effect; inconclusive = small, poorly fitted or top-dose-only effect; inactive = flat fitted curve, though single readings scatter.

Molecular target: Tyrosine-protein phosphatase non-receptor type substrate 1 (Homo sapiens) + Leukocyte surface antigen CD47 (Homo sapiens) (UniProt P78324+Q08722)
Test: CD47-SIRPalpha protein protein interaction - Alpha assay qHTS validation (AID 1347059);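 also: bead proximity luminescence from CD47 binding SIRPalpha after compound preincubation with SIRPalpha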
Conditions: AlphaScreen CD47-His/biotin-SIRPalpha binding, LOPAC; series mostly up to 38.3 µM; activity change, negative = inhibition: at the top concentration
Description: SIRPalpha is a myeloid cell expressed immunomodulatory receptor that binds the tumor expressed immune checkpoint CD47. Therapeutic disruption of this interaction leads to immune-mediated tumor rejection. This assay was used to quantitate CD47-SIRPalpha binding biochemically and evaluate chemical libraries for novel CD47-SIRPalpha inhibitors. To recapitulate the biological interaction of CD47 and SIRPalpha, we designed expression constructs to produce their recombinant, soluble, extracellular interaction domains. CD47 was produced with an N-terminal 6His tag. SIRPalpha was produced with an N-terminal Avi-Tag for site-specific biotin incorporation. The CD47-SIRPalpha interaction was measured by AlphaScreen using affinity tag linked reagents (Ni-NTA acceptor bead and streptavidin donor bead). SIRPalpha without biotin incorporation was used as a positive control inhibitor.
PROTOCOL TABLE (as described by Miller, T. et al. 2019)
SEQUENCE No. (e.g., 1, 2, 3, etc.); […] (e.g., Cells, Incubation, Reagent, etc.); VALUE and DESCRIPTION.
1a. Reagent. 2 uL SIRPalpha-biotin (25 nM) added to respective wells in Assay buffer; white/solid bottom high base, med bind 1536-well plates (Greiner 789075)
1b. Reagent. 2 uL Assay buffer negative control for background fluorescence
2. Reagent. 23 nL library compounds (7-pt, 1:4 intraplate titration series) or DMSO control transferred by Pin Tool
3. Centrifuge. Centrifuge plate for 30 s at 1000 RPM
4. Incubation.#Incubate reagents at room temperature for 30 min, protected from light
5. Reagent. 2 uL CD47-His (12.5 nM) in Assay buffer
6. Centrifuge. Centrifuge plate for 30 s at 1000 RPM
7. Incubation.#Incubate reagents at room temperature for 30 min, protected from light
8. Reagent. 1 uL Ni-NTA beads (10 ug/mL) added to respective wells
9. Reagent. 1 uL SAV beads (10 ug/mL) added to respective wells
10. Centrifuge. Centrifuge plate for 30 s at 1000 RPM
11. Incubation. Incubate reagents at room temperature for 30 min, protected from light
12. Detector. Measure AlphaScree n on EnVision (1536A1 aperture)
Where possible, perform Donor bead dilution and addition away from direct sunlight or with bright overhead lights turned off (<100 lux, similar to hallway lighting). Lighting should still be bright enough to allow accurate pipetting.
1. Assay buffer composition.#Phosphate buffered saline (PBS; 10 mM Phosphate, 137 mM NaCl, and 2.7 mM KCl; pH 7.4), 0.05% IGEPAL CA-630
2. 23nL of […] library compounds (7 plates) or DMSO vehicle control transferred to 9 Greiner white/solid bottom high base, TC plates in 7 interplate 1:5 titrations (see Yasgar, A. et al. 2008) with Pintool. Two of the 9 plates are DMSO-only in compound field at beginning and end of compound library-treated plates.
12. Aperture = 1536 plate HTS AlphaScreen; plate-detector distance = 0; Total measurement time = 240; Ex. time = 80 ms (33%); Afterglow CT1 corr. factor = 0; Glow CT2 corr. factor = 0; Bleach CT3 corr. factor = 0; Ref. signal= 417733; Ref. AD gain = 2

Chain of Tyrosine-protein phosphatase non-receptor type substrate 1 (Homo sapiens) + Leukocyte surface antigen CD47 (Homo sapiens) (P78324 whole entry, looked up): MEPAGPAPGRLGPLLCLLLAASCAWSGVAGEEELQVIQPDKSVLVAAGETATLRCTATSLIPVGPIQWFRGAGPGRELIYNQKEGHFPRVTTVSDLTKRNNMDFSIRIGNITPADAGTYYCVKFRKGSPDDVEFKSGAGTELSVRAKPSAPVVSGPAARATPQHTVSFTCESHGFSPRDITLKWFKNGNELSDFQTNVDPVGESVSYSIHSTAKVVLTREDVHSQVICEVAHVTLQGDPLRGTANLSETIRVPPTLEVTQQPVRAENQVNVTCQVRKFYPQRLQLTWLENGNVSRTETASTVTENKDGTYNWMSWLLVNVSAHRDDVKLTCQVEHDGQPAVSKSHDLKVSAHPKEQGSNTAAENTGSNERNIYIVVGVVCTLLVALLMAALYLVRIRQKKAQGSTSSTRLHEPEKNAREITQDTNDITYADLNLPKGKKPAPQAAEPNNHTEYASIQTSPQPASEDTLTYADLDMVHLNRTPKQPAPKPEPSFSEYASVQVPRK
Chain of Tyrosine-protein phosphatase non-receptor type substrate 1 (Homo sapiens) + Leukocyte surface antigen CD47 (Homo sapiens) (Q08722 whole entry, looked up): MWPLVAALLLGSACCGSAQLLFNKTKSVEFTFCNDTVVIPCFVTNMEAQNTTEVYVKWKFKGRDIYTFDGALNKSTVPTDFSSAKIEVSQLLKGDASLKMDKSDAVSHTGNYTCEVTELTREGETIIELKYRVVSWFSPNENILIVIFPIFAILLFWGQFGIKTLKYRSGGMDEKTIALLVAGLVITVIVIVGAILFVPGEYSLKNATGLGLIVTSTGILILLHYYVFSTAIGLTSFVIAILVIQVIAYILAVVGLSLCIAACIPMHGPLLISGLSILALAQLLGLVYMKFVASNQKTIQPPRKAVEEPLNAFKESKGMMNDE

SMILES | activity change, negative = inhibition [%]
CCCn1c(=O)c2[nH]c(-c3ccc(S(=O)(=O)O)cc3)nc2n(CCC)c1=O | 3.58
c1ccc(CN2CCC3(CCCc4ccccc43)CC2)cc1 | -0.985
Cc1nc(N=Nc2ccc(S(=O)(=O)O)cc2S(=O)(=O)O)c(COP(=O)(O)O)c(C=O)c1O | -1.05
NC(=O)c1ccccc1 | 1.63
CC(=O)O[C@H]1Cc2ccccc2N(C(N)=O)c2ccccc21 | 0.344
Nc1ncnc2c1ncn2C1CCCC1 | 3.84
CN1CCC2(CCN3CCc4c(oc5ccccc45)C3C2)N(C)C1=O (stereo not given) | -0.505
COc1ccccc1N1CCN(CCCCNC(=O)c2ccc3ccccc3c2)CC1 | 0.593
[Li+] | -0.978
O=c1ccn([C@@H]2O[C@H](COP(=O)(O)OP(=O)(O)O)[C@@H](O)[C@H]2O)c(=O)[nH]1 | 0.375
NC(Cc1cccc(-c2ccccc2CP(=O)(O)O)c1)C(=O)O (stereo not given) | 0.5
CC(C)(C)c1ccc(/C=C/C(=O)Nc2ccc3c(c2)OCCO3)cc1 | -22.6
OC[C@H]1NC[C@@H](O)[C@@H]1O | 1.76
CC[C@@H]1Cc2cc(O)ccc2C2=C1c1ccc(O)cc1C[C@H]2CC | -29.3
COc1cc(CC(=O)O)ccc1O | -0.709
NC1CONC1=O (stereo not given) | 3.08
CC(C)Cn1c(=O)n(C)c(=O)c2[nH]cnc21 | -3.13
NC1(C(=O)O)CCc2cc(C(=O)O)ccc21 (stereo not given) | -2.76
O=C(O)c1cc(=O)cc(C(=O)O)[nH]1 | 0.481
CC(=O)NNC(=O)N1Cc2ccccc2Oc2ccc(Cl)cc21 | -1.37

SMILES | activity change, negative = inhibition [%]
NCC(O)C1CCCCCCC1 (stereo not given) | 2.31
O=C(O)/C=C/c1cnc[nH]1 | 0.453
COc1ccc(-c2cc3ncc(C)n3c(Nc3ncccc3C(N)=O)n2)cc1OC | -9.77
C[C@H]1CC2C3CCC4=CC(=O)C=C[C@]4(C)[C@@]3(Cl)[C@@H](O)C[C@]2(C)[C@@]1(O)C(=O)CO (stereo not given in full) | 1.43
COc1ccc2c(c1)c(CC(=O)O)c(C)n2C(=O)c1ccccc1 | 1.61
O=C(O)C1CCNCC1 | 3.2
O=c1[nH]c(=O)c2nc3ccccc3nc2[nH]1 | -0.674
CCCC(=O)NCCc1c2n(c3ccc(OC)cc13)CCCc1ccccc1-2 | -19.3
COc1cccc(OC)c1OCCNCC1CSc2ccccc2O1 (stereo not given) | -1.73
CN1Cc2sccc2C(c2ccc(O)c(O)c2)C1 (stereo not given) | -3.07
COc1cc([C@@H]2c3cc4c(cc3[C@H](O)C3COC(=O)[C@@H]32)OCO4)cc(OC)c1OC (stereo not given in full) | 0.0085
CCCCCCCCCCCCCCSCC(=O)O | 2.45
CCC(=O)N1CCN(C(=O)c2ccccc2)CC1 | 1.97
C=CCN1CCc2c(cc(O)c(O)c2Cl)C(c2ccccc2)C1 (stereo not given) | -19.6
CCCC[C@@]1(C2CCCC2)Cc2cc(OCC(=O)O)c(Cl)c(Cl)c2C1=O | 0.127
CCN1C(=O)C=CC1=O | 0.286
O=C(OCCN1CCOCC1)C1(c2ccccc2)CCCCC1 | 3.36
COc1ccccc1N1CCN(CCCCN2C(=O)c3ccccc3C2=O)CC1 | -1.19
N#C/C(=C\c1ccc(O)c(O)c1)C(=O)NCCc1ccccc1 | -9.52
CCCCC[C@H](CC(=O)NO)C(=O)N[C@H](C(=O)N1CCC[C@H]1CO)C(C)C | 0
